Values joined by “and” are separate entries in the source; they are usually repeats but may differ in a detail not shown here. Identical values can stand only once. Results filed as inconclusive are left out. A structure can be active in one record and inactive in another. Active and inactive are the calls of the source. Unless noted, the call rests on the fitted dose curve; in most records, active means well fitted curve in the direction sought with a large enough effect in the repeat runs; inconclusive means weak or mixed curves; inactive means no such curve, though single readings can be large; an effect the other way counts as inactive or inconclusive.
Assays:
[1] = qHTS assay to identify small molecule agonists of H2AX (AID 1224845; active means well fitted activation curve with a large enough effect in the signal ratio in the repeat runs, not every such curve was filed as active; the % refers to the signal ratio; further: potency means the concentration at half of the fitted maximal effect)
Summary of the method: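 Phospho-H2AX Ser139 measured by HTRF (ex 320 nm; em 665 and 620 nm) after 24 hr antibody incubation. Compounds, 15 concentrations, 0.76% DMSO, were applied to CHO-K1 cells for 3hr at 37C before lysis.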

[2] = qHTS assay to identify small molecule agonists of H2AX - cell viability counter screen (AID 1224847; calls by dose curve; further: nearly all actives have a fitted effect of over 30% in size; further: potency means the concentration at half of the fitted maximal effect)
Summary of the method: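 Counter-screen for viability: CellTiter-Glo ATP luminescence read after 3 h compound treatment (15-point titration, 0.76% DMSO final) of CHO-K1 cells at 37C, with 30 min room-temperature reagent incubation.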

[3] = qHTS RealTime-Glo MT Cell Viability Assay in HepG2 cells - 24 hour (AID 1224867); further: nearly all actives have a fitted effect of over 50% in size; further: potency means the concentration at half of the fitted maximal effect
Summary of the method: (§1)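 Cell number in HepG2 cultures estimated from NanoLuc luminescence generated by metabolic reduction of a prosubstrate by living cells. The homogeneous, nonlytic format allowed repeated reads at 0, 8, 16, 24, 32 and 40 h of compound exposure.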

[4] = qHTS RealTime-Glo MT Cell Viability Assay in HEK293 cells - 32 hour (AID 1224868); further: nearly all actives have a fitted effect of over 50% in size; further: potency means the concentration at half of the fitted maximal effect
Summary of the method: (§2)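 Homogeneous bioluminescent viability format in HEK293 cells (600 cells/well). Following 5 h at 37 C/5% CO2, 23 nL compound was pintooled; the signal was measured repeatedly during 40 h incubation.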

[5] = A CellTox Green Cytotoxicity Assay to monitor cytotoxicity in HEK293 cells - 0 hour (AID 1224869); further: nearly all actives have a fitted effect of over 50% in size; further: potency means the concentration at half of the fitted maximal effect
Summary of the method: (§3)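 Tox21 screen in HEK293: membrane-impermeant cyanine dye fluoresces on binding dead-cell DNA; compound pinned 5 h post-seeding, plates held at 37 C, signal read repeatedly through 40 h.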

[6] = qHTS RealTime-Glo MT Cell Viability Assay in HepG2 cells - 40 hour (AID 1224870); further: nearly all actives have a fitted effect of over 50% in size; further: potency means the concentration at half of the fitted maximal effect
Summary of the method: (§4)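 Real-time viability: cells seeded at 600 per well together with NanoLuc and cell-permeant prosubstrate, compounds added after 5 h incubation. Luminescence tracked at 0, 8, 16, 24, 32 and 40 h of exposure.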

[7] = A CellTox Green Cytotoxicity Assay to monitor cytotoxicity in HEK293 cells - 40 hour (AID 1224871); further: nearly all actives have a fitted effect of over 45% in size; further: potency means the concentration at half of the fitted maximal effect
Summary of the method: as §3

[8] = qHTS RealTime-Glo MT Cell Viability Assay in HEK293 cells - 16 hour (AID 1224872); further: nearly all actives have a fitted effect of over 50% in size; further: potency means the concentration at half of the fitted maximal effect
Summary of the method: as §2

[9] = qHTS RealTime-Glo MT Cell Viability Assay in HepG2 cells - 8 hour (AID 1224873); further: nearly all actives have a fitted effect of over 55% in size; further: potency means the concentration at half of the fitted maximal effect
Summary of the method: as §4

[10] = A CellTox Green Cytotoxicity Assay to monitor cytotoxicity in HEK293 cells - 24 hour (AID 1224875); further: nearly all actives have a fitted effect of over 45% in size; further: potency means the concentration at half of the fitted maximal effect
Summary of the method: as §3

[11] = A CellTox Green Cytotoxicity Assay to monitor cytotoxicity in HepG2 cells - 16 hour (AID 1224876); further: nearly all actives have a fitted effect of over 45% in size; further: potency means the concentration at half of the fitted maximal effect
Summary of the method: (§5)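 Measurements at 0, 8, 16, 24, 32 and 40 h of treatment captured CellTox Green fluorescence in HepG2 cells that had been co-plated with reagent and preincubated 5 h at 37 C/5% CO2.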

[12] = A CellTox Green Cytotoxicity Assay to monitor cytotoxicity in HepG2 cells - 24 hour (AID 1224878); further: nearly all actives have a fitted effect of over 45% in size; further: potency means the concentration at half of the fitted maximal effect
Summary of the method: as §5

[13] = A CellTox Green Cytotoxicity Assay to monitor cytotoxicity in HepG2 cells - 40 hour (AID 1224879); further: nearly all actives have a fitted effect of over 40% in size; further: potency means the concentration at half of the fitted maximal effect
Summary of the method: as §5

[14] = qHTS RealTime-Glo MT Cell Viability Assay in HEK293 cells - 0 hour (AID 1224880)
Summary of the method: (§6)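 HEK293 + NanoLuc + prosubstrate, 600 cells/well; 5 h, 37 C/5% CO2; compound 23 nL in DMSO by pintool; 37 C; luminescence read at 0, 8, 16, 24, 32 and 40 h time points.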

[15] = A CellTox Green Cytotoxicity Assay to monitor cytotoxicity in HEK293 cells - 32 hour (AID 1224881); further: nearly all actives have a fitted effect of over 40% in size; further: potency means the concentration at half of the fitted maximal effect
Summary of the method: as §3

[16] = qHTS assay to identify small molecule antagonists of the estrogen related receptor (ERR) signaling pathway from Tox21 library (AID 1224848); further: nearly all actives have a fitted effect of over 50% in size; further: potency means the concentration at half of the fitted maximal effect
Summary of the method: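 Luciferase luminescence (ONE-Glo, 30 min room temperature) was the read-out. Cells of the NTP-supplied ERR line, 2,000 per well, were given 6 h at 37 C before compound addition in DMSO and 18 h exposure at 37 C.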

[17] = qHTS assay to identify small molecule agonists of the estrogen related receptor (ERR) signaling pathway from Tox21 library (AID 1224849; calls by dose curve; further: nearly all actives have a fitted effect of over 15% in size); conditions: ERR reporter cell line, ONE-Glo luciferase, 18 h
Summary of the method: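 Tox21 compounds tested for ERR agonism in an NTP reporter cell line: 18 h treatment at 37 C, then ONE-Glo luminescence.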

[18] = qHTS RealTime-Glo MT Cell Viability Assay in HEK293 cells - 40 hour (AID 1224874); conditions: RealTime-Glo luminescence; max response: stronger effect = lower value; further: nearly all actives have a fitted effect of over 50% in size; further: potency means the concentration at half of the fitted maximal effect
Summary of the method: as §6

[19] = qHTS RealTime-Glo MT Cell Viability Assay in HepG2 cells - 32 hour (AID 1224877); further: nearly all actives have a fitted effect of over 55% in size; further: potency means the concentration at half of the fitted maximal effect
Summary of the method: as §1

[20] = qHTS assay to identify small molecule agonists of the hypoxia (HIF-1) signaling pathway (AID 1224846; active means well fitted activation curve with a large enough effect in the signal ratio in the repeat runs, not every such curve was filed as active; the % refers to the signal ratio)
Summary of the method: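 Reporter induction in HRE-bla ME-180 cells is taken as agonism: cells sit 5 hrs after plating, receive compounds or DMSO only, incubate 17 hrs at 37C under 5% CO2, and are loaded with CCF4-AM for beta-lactamase FRET measurement.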
On the % scale 0 is the no-effect control and ±100 the full control effect.

COc1ccccc1N1CCNCC1
inactive: Potency [1] | Potency [2] | Potency [3] | Potency [4] | Potency [5] | Potency [6] | Potency [7] | Potency [8] | Potency [9] | Potency [10] | Potency [11] | Potency [12] | Potency [13] | outcome [14] | Potency [15]

O=C(O)C(O)C(O)C(=O)O (configuration not stated)
inactive: Potency [1] | Potency [2] | Potency [3] | Potency [4] | Potency [5] | Potency [6] | Potency [7] | Potency [8] | Potency [9] | Potency [10] | Potency [11] | Potency [12] | Potency [13] | outcome [14] | Potency [15]

CN(C)c1ccc(N=O)cc1
active: activity change, positive = activation ([17]; at 92.4 µM (top of the series)) -55.7% and -48.2% | Potency [3] 55.1 µM and 38.9 µM | Potency [4] 15.5 µM and 21.9 µM | Potency [6] 34.7 µM | Potency [7] 11 µM and 19.5 µM | Potency [8] 15.5 µM and 21.9 µM | Potency [9] 49.1 µM and 24.5 µM | Potency [18] 13.8 µM and 19.5 µM | Potency [10] 13.8 µM and 19.5 µM | Potency [19] 34.7 µM | Potency [12] 49.1 µM | Potency [13] 34.8 µM and 12.3 µM | Potency [15] 11 µM and 19.5 µM
inactive: Potency [16] | Potency [5]

CC(Cc1ccccc1)NCc1ccccc1Cl (configuration not stated)
inactive: Potency [1] | Potency [3] | Potency [4] | Potency [5] | Potency [6] | Potency [8] | Potency [9] | max response [18] -14.1% | Potency [11] | Potency [19] | Potency [12] | Potency [13] | outcome [14]

C#C[C@]1(O)CC[C@H]2[C@@H]3CCC4=CC(=O)CCC4=C3C=C[C@@]21CC
inactive: outcome [20] | Potency [5] | Potency [6] | Potency [7] | Potency [9] | Potency [10] | Potency [11] | Potency [19] | Potency [12] | Potency [13] | outcome [14] | Potency [15]
active: Potency [2] 34.8 µM

CCOC(=O)c1cn2nc(OP(=S)(OCC)OCC)cc2nc1C
inactive: Potency [1] | activity change, positive = activation ([17]; at 92.4 µM (top of the series)) -40.1% | Potency [3] | Potency [5] | Potency [6] | Potency [7] | Potency [10] | Potency [11] | Potency [12] | Potency [13] | outcome [14] | Potency [15]
active: Potency [16] 34.4 µM | Potency [8] 17.4 µM | Potency [18] 15.5 µM

O=C1CC[C@@]2(O)[C@H]3Cc4ccc(O)c5c4[C@@]2(CCN3CC2CC2)[C@H]1O5
inactive: Potency [1] | Potency [2] | Potency [3] | Potency [4] | Potency [5] | Potency [6] | Potency [7] | Potency [8] | Potency [9] | max response [18] 3.94% | Potency [10] | Potency [11] | Potency [19] | Potency [12] | Potency [13] | outcome [14] | Potency [15]

C[C@H](N)[C@H](O)c1ccc(O)c(O)c1
active: Potency [5] 16.9 µM | Potency [7] 10.7 µM | Potency [10] 19 µM | Potency [11] 23.9 µM | Potency [12] 23.9 µM | Potency [13] 23.9 µM | Potency [15] 19 µM
inactive: Potency [2] | Potency [16] | Potency [3] | Potency [4] | Potency [6] | Potency [8] | Potency [9] | Potency [19] | outcome [14]

COc1ccc2c(c1OC)C(=O)O[C@H]2[C@@H]1c2cc3c(cc2CCN1C)OCO3
inactive: Potency [1] | Potency [2] | Potency [3] | Potency [4] | Potency [5] | Potency [6] | Potency [7] | Potency [8] | max response [18] 4.68% | Potency [10] | Potency [11] | Potency [19] | Potency [12] | Potency [13] | outcome [14] | Potency [15]

Cc1ncc(C[n+]2csc(CCO)c2C)c(N)n1
inactive: Potency [1] | Potency [2] | Potency [3] | Potency [4] | Potency [5] | Potency [6] | Potency [7] | Potency [8] | Potency [9] | max response [18] -4.98% | Potency [10] | Potency [11] | Potency [19] | Potency [12] | Potency [13] | outcome [14] | Potency [15]

N#CC(C#N)=Cc1ccc(O)c(O)c1
inactive: outcome [20] | Potency [2] | Potency [3] | Potency [4] | Potency [5] | Potency [6] | Potency [7] | Potency [8] | Potency [10] | Potency [11] | Potency [19] | Potency [12] | Potency [13] | Potency [15]

NCCc1cc(O)c(O)cc1O
inactive: outcome [20] | Potency [2] | Potency [3] | Potency [5] | Potency [6] | Potency [7] | Potency [8] | Potency [9] | Potency [10] | Potency [11] | Potency [19] | Potency [12] | Potency [13] | outcome [14] | Potency [15]

C=CCSSCC=C
inactive: outcome [20] | Potency [2] | Potency [3] | Potency [4] | Potency [5] | Potency [6] | Potency [7] | Potency [8] | Potency [9] | max response [18] 1.18% | Potency [10] | Potency [11] | Potency [12] | Potency [13] | outcome [14] | Potency [15]

C=CCN1C[C@H](C)N([C@H](c2ccc(C(=O)N(CC)CC)cc2)c2cccc(OC)c2)C[C@H]1C
active: Potency [4] 19 µM | Potency [13] 21.3 µM
inactive: Potency [1] | activity change, positive = activation ([17]; at 42.5 µM (top of the series)) -5.94% | Potency [3] | Potency [5] | Potency [6] | Potency [9] | Potency [11] | Potency [19] | Potency [12] | outcome [14]

O=C(CCl)CCl
active: Potency [1] 104 µM | Potency [4] 18 µM and 19.5 µM | Potency [7] 21.9 µM | Potency [18] 18 µM and 21.9 µM | Potency [12] 22.7 µM | Potency [13] 25.5 µM
inactive: Potency [2] | Potency [3] | Potency [5] | Potency [6] | Potency [9] | Potency [10] | Potency [11] | Potency [19] | outcome [14]

C[C@@H]1C[C@@H]([C@H](O)CC2CC(=O)NC(=O)C2)C(=O)[C@@H](C)C1
inactive and 19.5 µM (active): Potency [7]
active: Potency [16] 682 nM and 545 nM and 750 nM | Potency [4] 387 nM and 219 nM and 169 nM | Potency [18] 387 nM and 245 nM and 169 nM
inactive: outcome [20] | Potency [2] | activity change, positive = activation ([17]; at 42.5 µM (top of the series)) -64.4% | activity change, positive = activation ([17]; at 92.4 µM (top of the series)) -74.2% and -68.3% | Potency [3] | Potency [5] | Potency [6] | Potency [9] | Potency [10] | Potency [11] | Potency [12] | Potency [13] | outcome [14] | Potency [15]
